PubChem BioAssay

What follows are compounds tested against Torsin-1A-interacting protein 2 (Homo sapiens) (UniProt Q8NFQ8) (assay: LULL1 binders on small-molecule microarray, primary screen, cell lysate, human LULL1 lysate, 635/667 nm fluorescence (AID 1092;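 further: probe is lysate of COS7 cells overexpressing human LULL1; score merges per-feature 667 nm fluorescence with signal-to-noise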)). Conditions: hLULL1 lysate binding, 635 nm fluorescence, higher = more signal.
Chain of Torsin-1A-interacting protein 2 (Homo sapiens) (Q8NFQ8 whole entry, looked up): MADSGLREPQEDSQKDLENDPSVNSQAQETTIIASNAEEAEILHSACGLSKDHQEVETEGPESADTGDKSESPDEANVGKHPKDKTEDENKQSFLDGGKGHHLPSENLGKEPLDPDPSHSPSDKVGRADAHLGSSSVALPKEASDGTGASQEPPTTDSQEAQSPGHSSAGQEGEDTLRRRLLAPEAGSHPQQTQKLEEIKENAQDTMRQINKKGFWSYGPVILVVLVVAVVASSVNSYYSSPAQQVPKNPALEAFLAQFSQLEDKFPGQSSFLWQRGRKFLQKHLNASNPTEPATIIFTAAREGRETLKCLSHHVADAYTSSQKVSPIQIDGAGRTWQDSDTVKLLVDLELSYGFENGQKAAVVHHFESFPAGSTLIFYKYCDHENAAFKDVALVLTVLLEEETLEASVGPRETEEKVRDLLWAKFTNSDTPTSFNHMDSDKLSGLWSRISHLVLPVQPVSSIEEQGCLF
Compound `O=C1C[C@@](C(=O)O)(c2ccc([N+](=O)[O-])cc2)[C@@H](c2ccc(CO)cc2)N1CC12CC3CC(CC(C3)C1)C2` has a composite z-score of 2.3.
For `Cc1ccc(S[C@]2(C(=O)O)CC(=O)N(Cc3ccccc3C(F)(F)F)[C@@H]2c2ccc(CO)cc2)cc1`, the composite z-score was 1.87.
Compound `COC(=O)c1ccc(OC)c(/C=C\CC(CCc2ccccc2)OC(C)=O)c1` (stereo unspecified) has a composite z-score of 0.324.
`C#CCNS(=O)(=O)N(C)C` gave a composite z-score of 0.43.
In the case of `O=C1CSC(c2cccc([N+](=O)[O-])c2)N1c1ccccc1` (stereo unspecified), the composite z-score is reported as 0.517.
`CCN(CC)c1ccc(N2CC=CC34O[C@@H]5/C=C\CCCOC(=O)C5[C@H]3C(=O)N(CCCCCO)[C@@H]4C2=O)cc1` (stereo partly specified) gave a composite z-score of 0.45.
In the case of `OCc1ccc(-c2cc[n+](Cc3cccc(OC(F)(F)F)c3)cc2)cc1`, the composite z-score is reported as 1.99.
With `COCC1=C([C@H](O)CCc2ccccc2)[C@H](CO)[C@@H]2C(=O)N(C)C(=O)[C@@H]2C1` the composite z-score was 0.258.
In the case of `COC(=O)[C@@]1(Cc2ccc(F)cc2)[C@H]2c3cc(C(=O)N(C)C)n(Cc4ccc(C)c(F)c4F)c3C[C@H]2CN1C(=O)c1ccccc1`, the composite z-score is reported as 3.18.
Compound `CCOC(=O)C[C@H]1[C@H](OC(=O)c2ccc(C(=O)c3ccccc3)cc2)[C@@H](NC(=O)C2CCCCC2)c2cc(OCCCO)ccc2N1C(=O)Cc1ccc(OC)cc1` has a composite z-score of 0.603.
`CCCN1C(=O)[C@@]2(Cc3ccccc3)N=C(c3ccc(OCCCO)cc3)O[C@H]2c2ccccc21` showed a composite z-score of 3.13.
Work on `O=C1C2C=CC(C(O)c3ccccn3)N(Nc3ccccc3)C2C(=O)N1c1ccccc1` (stereo unspecified) yielded a composite z-score of 2.24.
`COc1cc(C(O)C2C=CC3C(=O)N(C)C(=O)C3N2NC(=O)OC(C)(C)C)cc(OC)c1OC` (stereo unspecified) gave a composite z-score of 3.16.
Compound `COCC(=C=CC[C@@H](O)c1ccccc1OCCO)C[C@@H](O)c1ccccn1` has a composite z-score of 2.97.
`C[N+](C)(C)CCCC[C@@H]1NC(=O)[C@@H]2C[C@H](C(=O)O)[C@H](c3cccc(OCCO)c3)N2C1=O` showed a composite z-score of 0.423.
For `C=CCC(OC(C)=O)[C@@H]1[C@@H](N(Cc2ccc(-c3cccc(C(F)(F)F)c3)o2)C(=O)c2cccc3ccccc23)c2cc(OCCCO)ccc2N1C(=O)c1ccc(-c2ccccc2)cc1` (stereo partly specified), the composite z-score was -0.94.
In the case of `COCCCNC(=O)[C@@]1(C)c2ccccc2C(=O)N(c2ccc(C)cn2)[C@H]1c1ccc(CO)cc1`, the composite z-score is reported as 3.55.
`COCCCNC(=O)[C@@]1(Cc2ccccc2CN=[N+]=[N-])N=C(c2ccc(OCCCO)cc2)O[C@H]1c1ccccc1N=[N+]=[N-]` showed a composite z-score of 2.67.
`CC1(C)[C@@H]2CC(C(O)C3C=CC4C(=O)N(c5ccccc5)C(=O)C4N3Nc3ccccc3F)=C[C@@H]1C2` (stereo partly specified) showed a composite z-score of 3.19.
In the case of `CCOC(=O)C[C@H]1[C@H](OC(=O)Cc2ccc3c(c2)OCO3)[C@@H](NC(=O)c2ccccc2)c2cc(OCCCO)ccc2N1C(=O)c1ccc2ccccc2n1`, the composite z-score is reported as 1.13.
`C=CC[C@]1(C(=O)NCC(O)CO)N=C(c2ccc(OCCCO)cc2)O[C@H]1c1ccccc1N=[N+]=[N-]` (stereo partly specified) showed a composite z-score of 3.31.
Work on `C=C(COC)C(=O)CC[C@H](OC(=O)c1ccccc1-c1ccccc1C(=O)O)c1ccc(OCCO)cc1` yielded a composite z-score of 0.75.
In the case of `COC(=O)[C@@]1(Cc2ccc(OC)cc2)[C@H]2c3cc(C(=O)N(C)C)n(Cc4cc(F)c(F)c(F)c4)c3C[C@H]2CN1C(=O)c1ccccc1`, the composite z-score is reported as 3.44.
For `C=CCC(OC(C)=O)[C@@H]1[C@@H](N(Cc2ccc(-c3ccccc3)cc2)C(=O)Cc2ccc(OC)cc2)c2cc(OCCCO)ccc2N1C(=O)c1ccc(-c2ccccc2)cc1` (stereo partly specified), the composite z-score was 0.182.
`COc1ccc(CCNC(=O)[C@@H]2c3ccccc3C(=O)N(Cc3ccccc3)[C@H]2c2ccc(CO)cc2)cc1` was tested, and the composite z-score was 3.23.
In the case of `COC(=O)C(CC#Cc1ccc2c(c1)[C@]1(C(=O)N2)[C@H](c2ccccc2OCCO)N2[C@H](c3ccccc3)[C@H](c3ccccc3)OC(=O)[C@H]2[C@@H]1C(=O)Nc1nc2ccccc2s1)C(=O)OC`, the composite z-score is reported as 2.93.
In the case of `COc1cc2c(cc1OC)CN(C(=O)[C@@H]1[C@H]3C(=O)O[C@H](c4ccccc4)[C@H](c4ccccc4)N3[C@H](c3ccc(OCCO)cc3)[C@@]13C(=O)Nc1ccc(C#CCCO)cc13)CC2`, the composite z-score is reported as 3.38.
`C[N+](C)(C)CCCCCCNC(=O)[C@H]1C[C@H]2C(=O)N3CCC[C@H]3C(=O)N2[C@H]1c1cccc(OCCO)c1` was tested, and the composite z-score was 3.24.
Compound `C=C(C(=O)CC[C@H](OC(=O)c1cccnc1)c1ccc(OCCO)cc1)C(C)C` has a composite z-score of 1.76.
In the case of `C=C(COC)C(=O)CC[C@H](OC(=O)c1ccccc1-c1ccccc1C(=O)O)c1ccc(CO)o1`, the composite z-score is reported as 1.37.
`COC(=O)[C@@]1(Cc2ccccc2)[C@H]2c3cc(C(=O)N4CCCC4)n(Cc4ccc(OC(F)(F)F)cc4)c3C[C@H]2CN1C(=O)c1ccccc1` showed a composite z-score of 3.29.
`CO[C@H]1O[C@H](CO)[C@@H](OC(=O)c2ccc(Br)cc2)[C@@H]2OC(=O)[C@H](Cc3cccc(Br)c3)C/C=C/C[C@@H](Cc3cccc(Br)c3)C(=O)O[C@@H]12` gave a composite z-score of 1.08.
`Cc1ccc(N2C(=O)c3ccccc3[C@](C)(C(=O)NC(C)C)[C@@H]2c2ccc(CO)cc2)nc1` was tested, and the composite z-score was 3.07.
Compound `NC(=O)[C@@H]1[C@H]2C(=O)O[C@H](c3ccccc3)[C@H](c3ccccc3)N2[C@H](c2ccccc2OCCO)[C@@]12C(=O)Nc1ccc(C#CCCO)cc12` has a composite z-score of 0.417.
In the case of `O=C1O[C@H](c2ccccc2)[C@H](c2ccccc2)N2[C@H]1[C@@H](C(=O)N1CCN(c3ncccn3)CC1)[C@]1(C(=O)Nc3ccc(C#CCCO)cc31)[C@H]2c1ccc(OCCO)cc1`, the composite z-score is reported as 3.13.
Compound `CCCC=C(CCC)[C@@H](NS(=O)(=O)c1cccc2cccnc12)c1ccc(C(=O)OC)cc1` has a composite z-score of 0.472.
